Screening data from PubChem.
Only some compounds are listed: those with a hit (about 6.1% of all), similar ones and a draw of the others.
D1 potentiator: Potentiators of Human D1 Dopamine Receptor: qHTS; D(1A) dopamine receptor (Homo sapiens), P21728; HEK293 TREx D1 cells, calcium flux, dopamine EC20 potentiation; potentiation, % at 10 µM; 0.036% of 360,000 active; AID 504651, 2011; in the data active = potentiation above about 30%
D1 ag: Allosteric Agonists of the Human D1 Dopamine Receptor: qHTS | D(1A) dopamine receptor (Homo sapiens), P21728 | HEK293 T-REx D1 cells, calcium flux, agonist mode | activation, % at 2 µM | 1% of 360,000 active; in the data active = activation above about 30%
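Inducible HEK293 T-REx D1 cells, force-coupled to calcium signalling, were plated at 4000 cells/well with tetracycline and held overnight at 30 C. After no-wash calcium dye loading, compound-evoked calcium rise over 180 s flagged agonists.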
D1 antagonist: Antagonist of Human D 1 Dopamine Receptor: qHTS | D(1A) dopamine receptor (Homo sapiens), P21728 | HEK293 TREx D1 cells, calcium flux, dopamine EC80; hits give low values | activity change, negative = inhibition, % at 10 µM | 3.2% of 360,000 active | AID 504652, 2011; in the data active = activity change below about -30%
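Cells carrying a force-coupled, tetracycline-inducible human D1 receptor report calcium flux. Each well gets a 10 s baseline, compound with 180 s monitoring, then an EC80 dopamine stimulus with a second 180 s kinetic read.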
DRD3 agonist: qHTS of D3 Dopamine Receptor Agonist: qHTS. D(3) dopamine receptor (Homo sapiens), P35462. D3R DiscoveRx beta-arrestin cells, luminescence, 90 min. max activation, %. 0.58% of 410,000 active. AID 652048, 2013; in the data active = max activation above about 30%
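Agonist mode: compounds and dopamine controls were applied to plated cells for 90 min at 37 degrees C after an overnight attachment at 1500 cells/well. Luminescent read-out followed 30 - 60 minutes at room temperature with DiscoveRx detection reagent.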
ERG Ets-DNA blk: qHTS for Small Molecule Inhibitors of the ERG Ets/DNA interaction; 0.028% of 370,000 active; Potency, µM (top dose mostly 76.9 µM), usual class: inhibitors; Transcriptional regulator ERG (Homo sapiens), P11308; fluorescence polarization, His-ERG Ets domain / labelled DNA; active = well fitted inhibition curve with a large enough effect in the polarisation, with a control signal flat; the % refers to the polarisation;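 note: polarization taken with two DNA probes labelled with fluorescein and Texas red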
Target sequence (P11308 whole entry, looked up, the tested form may be a part): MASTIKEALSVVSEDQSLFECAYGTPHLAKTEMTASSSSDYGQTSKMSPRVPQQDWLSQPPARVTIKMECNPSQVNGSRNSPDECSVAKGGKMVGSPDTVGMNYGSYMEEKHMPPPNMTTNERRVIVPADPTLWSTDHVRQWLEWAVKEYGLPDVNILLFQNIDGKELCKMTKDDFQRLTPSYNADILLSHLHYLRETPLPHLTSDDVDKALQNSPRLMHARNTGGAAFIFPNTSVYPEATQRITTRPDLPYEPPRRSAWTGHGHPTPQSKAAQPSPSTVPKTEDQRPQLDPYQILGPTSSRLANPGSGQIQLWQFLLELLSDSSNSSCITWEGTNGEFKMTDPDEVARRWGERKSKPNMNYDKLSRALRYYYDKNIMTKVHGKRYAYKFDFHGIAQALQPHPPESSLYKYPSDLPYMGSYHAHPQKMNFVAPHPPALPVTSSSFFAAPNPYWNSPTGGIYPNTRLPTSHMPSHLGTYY
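His-tagged ERG Ets domain (1 uM in the protein solution; 300mM KCl, 50mM Tris-HCl, 1mM EDTA, 1mM DTT, pH 7.5) received compound, then a probe mix of 5 nM fluorescein-DNA and 100nM Texas-615-DNA. Fluorescence polarization was read for both dyes.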
D3 antag: qHTS of D3 Dopamine Receptor Antagonist: qHTS | 2.5% of 360,000 active | max response, negative = inhibition, % | D3R cells, DiscoveRx beta-arrestin luminescence, antagonist mode; hits give low values | D(3) dopamine receptor (Homo sapiens), P35462 | AID 652054, 2013; in the data active = max response below about -50%
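Cells expressing the human receptor were seeded at 1500 cells/well, incubated overnight at 37 degrees C in 5% CO2, then exposed to library compounds with dopamine controls for 90 minutes at 37 degrees C before luminescent detection.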
Numbers stand for hits; – = inactive; ? = inconclusive; · = no result given; ! = not confirmed by another sample.

SMILES	D1 potentiator	D1 ag	D1 antagonist	DRD3 agonist	ERG Ets-DNA blk	D3 antag
Cc1cccc(N2CCN(CCCNC(=O)c3sc4ncccc4c3-n3cccc3)CC2C)c1 (stereo not drawn)	–	–	–	–	–	·
CN(C)C(=O)N1CCN(S(=O)(=O)c2ccc3ccccc3c2)CC1	–	–	–	30.5	–	–
O=C1c2cccc(O)c2C(=O)c2c(O)cccc21	–	–	–	–	·	·
Cc1ccccc1Nc1cccc2nonc12	–	40.3	–	–	–	–
COc1ccc(Cl)cc1NC(=O)NCc1ccc2c(c1)OCO2	–	–	-32.7	–	–	–
CCOC(=O)C1CCCCN1S(=O)(=O)c1cc2c(cc1C)NC(=O)CO2 (stereo not drawn)	–	–	–	–	–	–
O=[N+]([O-])c1ccc(O)c2ncccc12	–	–	–	–	–	-67.5
Cc1cccc(OCCNc2cc(N3CCN(CCO)CC3)ccc2[N+](=O)[O-])c1	–	–	–	–	·	-58
C=CCN1C(=O)C2C(C(=O)NC)C3(C)C=CC2(O3)C1C(=O)NCc1ccc(OC)cc1 (stereo not drawn)	–	–	–	–	–	–
O=C(/C=C/c1ccccc1O)c1ccc(Cl)cc1	–	–	–	–	–	–
COc1c(Cl)cccc1NC(=O)c1c(NC(=O)Cc2ccccc2)sc2c1CCCC2	–	–	–	·	·	·
COC(=O)c1ccccc1NC(=O)CSc1nccn1C	–	–	–	–	–	–
O=C(CCN1CCc2ccccc2C1)Nc1ccc(F)c(F)c1	–	–	–	–	–	-102.8
COC(=O)c1ccc(CN2C(=O)NC3(CCC(C)CC3)C2=O)cc1 (stereo not drawn)	–	–	–	–	–	–
CCOC(=O)c1[nH]c2ccc(F)cc2c1NC(=O)C(C)N1CCc2cc(OC)c(OC)cc2C1 (stereo not drawn)	–	–	–	–	–	-55
Cc1ccc(S(=O)(=O)Cc2ccc(C(=O)N3CCN(c4cc(C)ccc4C)CC3)o2)cc1	–	–	–	–	–	–
Cc1ccccc1-c1noc(-c2ccccc2C(=O)NCC2CCCO2)n1 (stereo not drawn)	–	–	-30	–	–	–
O=C(CCc1nnc(CCC2CCCCC2)o1)NCCn1cccn1	–	–	–	–	–	–
COc1cccc(-c2nc(CS(=O)(=O)CC(=O)NCC(C)c3ccccc3)c(C)o2)c1 (stereo not drawn)	–	70	–	–	–	–
CC(C)NS(=O)(=O)c1ccc(CCC(=O)N2CCCCC2)cc1	–	–	–	–	–	–
CCS(=O)(=O)N1CCC(C(=O)NCC2CCCO2)CC1 (stereo not drawn)	–	–	-36	–	·	–
COC(=O)c1sccc1NC(=O)C1CC1	–	–	-76	–	–	–
Cc1nn(C)cc1CNC(=O)COc1ccc(Cl)cc1Cl	–	–	-32.8	–	–	–
Cc1ccc(NC(=O)CSc2nccn2Cc2ccc3c(c2)OCO3)c(C)c1	–	–	–	–	–	·
Cc1ccc(CCNc2ncnc3onc(-c4ccc(Cl)cc4)c23)cc1	–	–	–	–	–	·
SMILES	D1 potentiator	D1 ag	D1 antagonist	DRD3 agonist	ERG Ets-DNA blk	D3 antag
O=C(c1ccccc1)C(CN1CCCCC1)c1ccccc1 (stereo not drawn)	·	·	·	–	–	-77
Cc1cc(=O)[nH]c(N/N=C/c2ccc(O)c(O)c2)n1	–	–	–	–	–	–
CCCCN(CCCC)CCNC(=O)c1cn(CC)c2ccc(S(=O)(=O)N(C)C3CCCCC3)cc2c1=O	–	–	–	–	–	?
CCc1nc2ccccc2n1CCCCOc1ccc(C)cc1	–	–	–	–	–	·
CC(C)CNc1nc(S(=O)(=O)c2ccccc2)c(Cl)s1	–	–	-37	–	–	–
COc1cc(/C=C(\C#N)c2nc3ccccc3n2C)cc(OC)c1O	–	64	–	–	–	–
O=C(O)CCCN1C(=O)C2C3CCC(O3)C2C1=O (stereo not drawn)	–	–	–	–	–	–
O=C(NCc1ccccc1)N1CCN(c2ccccc2)CC1	–	–	–	–	–	–
CC(=O)Nc1ccc(SCc2c(C)noc2C)cc1	–	–	–	–	–	–
COC(=O)C(C(=O)OC)C(C[N+](=O)[O-])c1ccc(OC)c(OC)c1 (stereo not drawn)	–	–	–	–	–	–
Clc1ccc(OCc2nnc(SCc3nnc(-c4ccccc4)o3)o2)c(Cl)c1	–	35.1	–	–	–	–
Cc1ccc(SCC(=O)Nc2ccc(N3CCN(C)CC3)c(F)c2)c(C)c1	·	–	–	–	–	-98.1
CCOC(=O)c1ccc(NC(=O)C2CC(O)CN2S(=O)(=O)c2ccc(C)cc2)cc1 (stereo not drawn)	·	·	·	–	–	-54
COc1ccccc1NC(=S)N(CCCN(C)C)Cc1cc2cc3c(cc2[nH]c1=O)OCO3	–	–	–	–	–	–
N#C/C(=C\c1c(Cl)cccc1Cl)c1nc2ccccc2[nH]1	–	–	–	–	–	–
Cc1cccc(NC(=O)CSc2nc(C)c(Cc3ccccc3)c(=O)[nH]2)c1C	–	–	-31!	–	–	·
Cc1ccc(S(=O)(=O)Nc2ccc(NC(=O)CN3CCCCC3)cc2)cc1	–	–	–	–	–	-60
CSc1nsc(/C=C/Nc2cccc(Cl)c2)c1C#N	–	–	-33.2	–	–	?
COc1ccc(CNC(=O)CN(c2ccccc2)S(=O)(=O)N(C)C)cc1	–	–	-32!	–	–	–
N#C/C(=C(/O)c1ccc([N+](=O)[O-])s1)c1nc2ccccc2[nH]1	–	–	–	–	–	–
Fc1ccc(-c2nc3c(Cl)cc(C(F)(F)F)cn3c2Cc2ccsc2)cc1	·	·	·	–	·	–
Cc1csc2nc(COc3ccc(NC(=O)COc4ccccc4F)cc3)cc(=O)n12	–	–	–	–	–	·
Cc1ccc(-n2cc(CCCCCCCCC(=O)O)nn2)cc1	–	–	–	30	–	–
COc1ccc(C(C)(C)C)cc1NC(=O)CCN1C(=O)NC(C)(C)C1=O	·	·	·	–	–	–
CC(C)(C)N=C1NN=C(c2ccc(Cl)cc2)CS1	–	–	-40	–	–	–
COC(=O)c1c(C(=O)OC)c2c(-c3ccccc3)cc3cccc1n32	·	·	·	34.2	·	–
